The record followed here is PubChem BioAssay (EPA / NIEHS).

Assay [1] in a line: ATG_SREBP_CIS: Attagene CIS-FACTORIAL HepG2 Assay for human Sterol Regulatory Element Binding (SREBP) (AID 2282962). To be noted: HepG2 Attagene cis-factorial SREBP reporter, mRNA; actives raise or lower the signal. In a few lines:
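Readout: fluorescent reporter-transcript peaks resolved by capillary electrophoresis after RT-PCR. Cells were human HepG2 carrying transfected cis-promoter reporter constructs, dosed for 24 h. Gain or loss of signal was fitted against DMSO controls.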

The nature of assay [2]: ATG_M_32_TRANS: Attagene TRANS-FACTORIAL HepG2 Assay for M32 Transcription Factor (Internal Marker) (AID 2282984; active means hit-call score of the fitted dose curve at least 0.9, where 1 is the maximum;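 further: transcript level of a background control reporter unit measured by RT-PCR and capillary electrophoresis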). The following applies: HepG2 Attagene TRANS M32 internal marker reporter. The gist of the method:
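Fluorescence-detected mRNA induction, HepG2 liver cells, 24 h after dosing. Multiple GAL4-UAS reporter units introduced by transient transfection; background-control endpoint analysed for gain of signal against DMSO.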

A short description of assay [3]: ATG_NFI_CIS: Attagene CIS-FACTORIAL HepG2 Assay for human Nuclear Factor I (NFI) (AID 2282989). The following applies: HepG2 cis-regulatory reporter, NFI response element transcription; actives raise or lower the signal. In a few lines:
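Read-out: reporter mRNA via RT-PCR plus capillary electrophoresis with fluorescence detection. Transiently transfected HepG2 (endogenous TF activity on cis promoters), 24 h compound exposure; gain or loss of signal fitted against DMSO.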

Assay [4] concerns the target human Peroxisome Proliferator-activated Receptor alpha (PPARa), PPARA (gene 5465) (UniProt Q07869). Briefly: ATG_PPARa_TRANS: Attagene TRANS-FACTORIAL HepG2 Assay for human Peroxisome Proliferator-activated Receptor alpha (PPARa) (AID 2283001; active means hit-call score of the fitted dose curve at least 0.9, where 1 is the maximum;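 on AC50: potency for gain of reporter signal over DMSO so agonist or activator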). The gist of the method: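 Exposure: 24 h, transiently transfected HepG2 cells. Endpoint: GAL4-UAS reporter mRNA, RT-PCR with capillary electrophoresis fluorescence. Baseline: DMSO; increases fitted.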

The target of assay [5] is Nuclear receptor subfamily 1 group I member 2 (Homo sapiens) (UniProt O75469). Briefly: ATG_PXR_TRANS: Attagene TRANS-FACTORIAL HepG2 Assay for human Pregnane X Receptor (PXR) (AID 2283008; active means hit-call score of the fitted dose curve at least 0.9, where 1 is the maximum). In a few lines:
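Trans-factorial format: exogenous NR-Gal4 fusion activity, not endogenous factor, in transfected human HepG2 liver cells. After 24 h dosing, RNA isolated, reverse-transcribed, amplified and resolved by capillary electrophoresis; induction scored versus DMSO.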

Assay [6] can be described thus: ATG_XTT_Cytotoxicity: Cytotoxicity Assessment in the Attagene TRANS-FACTORIAL HepG2 Assay (AID 2283584; active means hit-call score of the fitted dose curve at least 0.9, where 1 is the maximum). In a few lines: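 Viability endpoint from XTT after 24 h chemical exposure of reporter-transfected human HepG2 liver cells; signal loss fitted relative to DMSO negative control.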
A short description of assay [7]: BSK_3C_TissueFactor: BioMAP Diversity Plus: 3C Assay for Tissue Factor Biomarker Activity (AID 2282997). To be noted: BioMAP 3C HUVEC, tissue factor biomarker readout; actives raise or lower the signal. In a few lines: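 Tissue factor on primary human umbilical vein endothelium was read by ELISA 24 h after dosing, gain or loss relative to DMSO. Cytotoxicity ran alongside via SRB (0.1%, TCA-fixed, 560 nm).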

Read-out in assay [8]: Intercellular Adhesion Molecule 1 (ICAM1), ICAM1 (gene 3383)
Nature of the assay: BSK_3C_ICAM1: BioMAP Diversity Plus: 3C Assay for Intercellular Adhesion Molecule 1 (ICAM1) Biomarker Activity (AID 2283003). To be noted: primary human endothelial cells (HUVEC); actives raise or lower the signal. The gist of the method: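 ELISA read-out of ICAM-1; HUVEC (primary human), 3C system, 24 h post-dosing; bidirectional fit vs DMSO baseline.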

Read-out in assay [9]: E-selectin (Homo sapiens) (UniProt P16581)
Nature of the assay: BSK_3C_Eselectin: BioMAP Diversity Plus: 3C Assay for Eselectin Biomarker Activity (AID 2283015).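 Further: cell surface E-selectin protein quantified by ELISA 24 h after dosing.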 To be noted: primary human endothelial cells (HUVEC); actives raise or lower the signal. The gist of the method: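 E-selectin ELISA readout, fitted bidirectionally relative to DMSO, taken 24 h post-dosing in HUVEC cultures of the 3C system. Overt cytotoxicity tracked with sulforhodamine B staining of parallel wells.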

Read-out in assay [10]: Matrix Metallopeptidase 1 (MMP1), MMP1 (gene 4312)
Briefly: BSK_BE3C_MMP1: BioMAP Diversity Plus: BE3C Assay for Matrix Metallopeptidase 1 (MMP1) Biomarker Activity (AID 2283024). To be noted: primary human bronchial epithelial cells; actives raise or lower the signal. In a few lines:
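ELISA read-out of MMP1 in human lung bronchial epithelial primary cultures, 24 h post-dose; bidirectional curve fit vs DMSO baseline, gain or loss of signal scored.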

Read-out in assay [11]: Pselectin, SELP (gene 6403)
Briefly: BSK_4H_Pselectin: BioMAP Diversity Plus: 4H Assay for Pselectin Biomarker Activity (AID 2283026). To be noted: primary human endothelial cells (HUVEC); actives raise or lower the signal. The gist of the method: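 HUVEC, 24 h chemical exposure; P-selectin read by ELISA. Bidirectional curve fit vs DMSO baseline; gain or loss of signal scored.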

Read-out in assay [12]: Human Leukocyte Antigen - DR isotype (HLADR), HLA-DRA (gene 3122)
Briefly: BSK_BE3C_HLADR: BioMAP Diversity Plus: BE3C Assay for Human Leukocyte Antigen - DR isotype (HLADR) Biomarker Activity (AID 2283032). To be noted: primary human bronchial epithelial cells; actives raise or lower the signal. In a few lines: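 Primary human bronchial epithelial cells (BE3C); 24 h chemical exposure; HLA-DR by ELISA; bidirectional curve fit vs DMSO baseline.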

Read-out in assay [13]: Vascular cell adhesion molecule 1 (VCAM1), VCAM1 (gene 7412)
Nature of the assay: BSK_4H_VCAM1: BioMAP Diversity Plus: 4H Assay for Vascular cell adhesion molecule 1 (VCAM1) Biomarker Activity (AID 2283033).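 On outcome: cell-surface VCAM-1 protein measured by ELISA.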 The following applies: primary human endothelial cells (HUVEC); actives raise or lower the signal. The gist of the method:
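HUVEC, 24 h post-dose; VCAM-1 by ELISA. Bidirectional curve fit vs DMSO baseline. Parallel SRB total-protein stain (0.1% SRB after 10% TCA fixation, 560 nm) for cytotoxicity.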

Read-out in assay [14]: Interferon-gamma inducible Protein 10 (IP10), CXCL10 (gene 3627)
Nature of the assay: BSK_BE3C_IP10: BioMAP Diversity Plus: BE3C Assay for Interferon-gamma inducible Protein 10 (IP10) Biomarker Activity (AID 2283034). The following applies: primary human bronchial epithelial cells; actives raise or lower the signal. The gist of the method: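 ELISA readout of IP-10 in BE3C system: primary human bronchial epithelial cells, 24 h post-dosing; bidirectional curve fit vs DMSO baseline.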

Read-out in assay [15]: urokinase plasminogen activator (uPA), PLAU (gene 5328)
Briefly: BSK_BE3C_uPA: BioMAP Diversity Plus: BE3C Assay for urokinase plasminogen activator (uPA) Biomarker Activity (AID 2283038).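 Further: uPA protein level quantified by ELISA in cell cultures; uPA read one day after compound addition.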 The following applies: primary human bronchial epithelial cells; actives raise or lower the signal. The gist of the method:
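ELISA for uPA on human primary bronchial epithelial cultures 24 h post-treatment, gain or loss against DMSO. Parallel SRB staining (0.1% after 10% TCA fixation, 560 nm) assessed overt cytotoxicity.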

Read-out in assay [16]: Interleukin-6 (IL6), IL6 (gene 3569)
Nature of the assay: BSK_CASM3C_IL6: BioMAP Diversity Plus: CASM3C Assay for Interleukin-6 (IL6) Biomarker Activity for (AID 2283040). To be noted: primary human coronary artery smooth muscle cells; actives raise or lower the signal.

Read-out in assay [17]: Tissue Factor, F3 (gene 2152)
Nature of the assay: BSK_CASM3C_TissueFactor: BioMAP Diversity Plus: CASM3C Assay for Tissue Factor Biomarker Activity (AID 2283052).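 Further: cell surface tissue factor protein level read by ELISA.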 To be noted: primary human coronary artery smooth muscle cells; actives raise or lower the signal.

Read-out in assay [18]: Urokinase-type plasminogen activator receptor (uPAR), PLAUR (gene 5329)
Briefly: BSK_CASM3C_uPAR: BioMAP Diversity Plus: CASM3C Assay for Urokinase-type plasminogen activator receptor (uPAR) Biomarker Activity (AID 2283054).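 Further: cell-surface uPAR protein level quantified by ELISA.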 To be noted: primary human coronary artery smooth muscle cells; actives raise or lower the signal.

Read-out in assay [19]: Tissue Factor, F3 (gene 2152)
Briefly: BSK_LPS_TissueFactor: BioMAP Diversity Plus: LPS Assay for Tissue Factor Biomarker Activity (AID 2283084). The following applies: primary human HUVEC with PBMC; actives raise or lower the signal. The gist of the method: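 Compound was added to an endothelial cell/PBMC co-culture, and after 24 h tissue factor (CD142) was read by ELISA. Gain or loss of signal was fitted against a DMSO baseline, and parallel SRB staining (560 nm) tracked overt cytotoxicity.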

Broadly, the AC50 is the midpoint of the concentration-response curve, whichever way the signal moves.

The structures appear in SMILES notation. Where “and” joins values, the source holds several entries; their conditions need not be identical. Equal values may be shown once. Records with an inconclusive call do not appear. Some compounds were tested as several samples or in several runs, with calls that do not always agree. Calls of active or inactive are those of the source. How the source made its calls, unless noted: active means hit-call score of the fitted dose curve at least 0.9, where 1 is the maximum; inactive means score below 0.9.

Chain of human Peroxisome Proliferator-activated Receptor alpha (PPARa), PPARA (gene 5465) (Q07869 whole entry, looked up, the tested form may be a part): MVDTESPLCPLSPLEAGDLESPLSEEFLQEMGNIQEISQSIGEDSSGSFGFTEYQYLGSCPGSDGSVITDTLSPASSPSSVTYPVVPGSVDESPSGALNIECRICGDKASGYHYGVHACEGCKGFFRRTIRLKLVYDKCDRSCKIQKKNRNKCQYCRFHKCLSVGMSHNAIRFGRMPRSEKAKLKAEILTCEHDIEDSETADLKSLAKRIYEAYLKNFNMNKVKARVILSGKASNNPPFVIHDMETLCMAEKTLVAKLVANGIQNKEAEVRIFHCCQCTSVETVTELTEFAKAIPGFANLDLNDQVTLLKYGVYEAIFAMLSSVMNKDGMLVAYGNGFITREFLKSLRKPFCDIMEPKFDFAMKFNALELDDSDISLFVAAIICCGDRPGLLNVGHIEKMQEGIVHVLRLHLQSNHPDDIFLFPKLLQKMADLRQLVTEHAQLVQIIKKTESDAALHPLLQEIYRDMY
Chain of E-selectin (Homo sapiens) (P16581 whole entry, looked up): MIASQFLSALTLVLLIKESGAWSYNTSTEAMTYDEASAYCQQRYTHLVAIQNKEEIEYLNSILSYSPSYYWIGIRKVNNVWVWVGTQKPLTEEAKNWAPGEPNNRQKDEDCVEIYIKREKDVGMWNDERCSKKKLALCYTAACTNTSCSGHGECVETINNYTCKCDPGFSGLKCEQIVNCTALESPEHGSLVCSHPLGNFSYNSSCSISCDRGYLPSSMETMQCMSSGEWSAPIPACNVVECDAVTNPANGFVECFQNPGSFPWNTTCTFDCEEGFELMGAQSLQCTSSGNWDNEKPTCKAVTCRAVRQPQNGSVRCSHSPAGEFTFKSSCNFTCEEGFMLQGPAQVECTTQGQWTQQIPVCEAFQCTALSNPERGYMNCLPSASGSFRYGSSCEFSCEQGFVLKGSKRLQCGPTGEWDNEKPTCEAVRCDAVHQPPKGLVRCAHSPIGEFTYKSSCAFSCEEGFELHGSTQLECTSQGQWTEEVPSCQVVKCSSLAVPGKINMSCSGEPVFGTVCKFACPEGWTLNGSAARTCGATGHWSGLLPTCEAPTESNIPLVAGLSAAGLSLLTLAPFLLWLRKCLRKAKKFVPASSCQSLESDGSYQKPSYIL
Chain of Nuclear receptor subfamily 1 group I member 2 (Homo sapiens) (O75469 whole entry, looked up, the tested form may be a part): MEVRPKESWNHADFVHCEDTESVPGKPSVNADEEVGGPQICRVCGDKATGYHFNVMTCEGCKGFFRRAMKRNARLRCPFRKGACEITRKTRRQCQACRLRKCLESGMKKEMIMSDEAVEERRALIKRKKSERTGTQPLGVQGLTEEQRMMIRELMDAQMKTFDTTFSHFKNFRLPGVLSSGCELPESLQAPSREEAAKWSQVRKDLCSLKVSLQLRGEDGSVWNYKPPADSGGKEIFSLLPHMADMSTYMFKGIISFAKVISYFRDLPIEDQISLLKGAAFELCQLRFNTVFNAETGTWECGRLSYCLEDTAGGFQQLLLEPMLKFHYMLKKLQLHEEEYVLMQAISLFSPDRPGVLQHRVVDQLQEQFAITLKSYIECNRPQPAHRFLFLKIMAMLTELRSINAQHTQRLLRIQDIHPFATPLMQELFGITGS

Take `CCC(C)(CCC(C)C)C(=O)O` (configuration not stated): the result in assay [1], in assay [2], in [3], in [4], in assay [5] and in assay [6] was inactive.

Regarding `CCO[Si](CCCN)(OCC)OCC`, the outcome in [1], in assay [3] and in assay [4] was inactive.

With `COc1cc(CNC(=O)CCCC/C=C/C(C)C)ccc1O`, the outcome in [7], in assay [8], in [9], in [11], in [12] and in [13] was inactive. Further, the outcome in assay [14], in [15], in assay [16], in assay [17], in assay [18] and in assay [19] was inactive. Also, in assay [10], the AC50 was 14.4 µM (active) and 14 µM (active).

As for `COc1ccccc1Oc1c(NS(=O)(=O)c2ccc(C(C)(C)C)cc2)nc(-c2ncccn2)nc1OCCO`, the outcome in [7], in assay [8], in assay [9], in [10], in assay [11] and in assay [12] was inactive. Also, the outcome in assay [13], in assay [14], in assay [15], in assay [16], in assay [18] and in assay [19] was inactive. For the same compound, the AC50 in assay [10] was 20 µM (active); in [17], 1.97 µM (active) and 5.36 µM (active).

On to `CNC(=C[N+](=O)[O-])NCCSCc1csc(CN(C)C)n1`, for which the compound was called inactive in [2], in [3] and in [6].

For the compound `COc1ccc(C(=O)c2ccccc2O)c(O)c1`, the AC50 is 20 µM (active) and 17.9 µM (active) in assay [7]; 20 µM (active) in assay [11]; 11.5 µM (active) and 14.2 µM (active) in assay [13]. In addition, the result in [8], in assay [9], in assay [10], in [11], in assay [12] and in assay [14] was inactive. Moreover, the outcome in [15], in assay [16], in assay [17], in assay [18] and in [19] was inactive.

On to `CCCCCC[C@@H](O)C/C=C\CCCCCCCC(=O)O`, for which the call in assay [1], in [2], in assay [5] and in assay [6] was inactive. The AC50 is 153 µM (active) in [3] and 8.72 µM (active) in assay [4].

Take `O=S(=O)(O)c1cccc2ccccc12`: the call in assay [1], in assay [4] and in [5] was inactive.
